{"source": "the supplement of paper PMC3334620", "note": "Over roughly 33,000 sequences, “E-score (-0.5 to 0.5)” has its median near -0.0034; the highest 2% begin near 0.25. For the sample, the highest values were picked, then their nearest neighbours and some sequences at random."}
{"target": "T1, Yap3 (UniProt P38749)", "T1 sequence": "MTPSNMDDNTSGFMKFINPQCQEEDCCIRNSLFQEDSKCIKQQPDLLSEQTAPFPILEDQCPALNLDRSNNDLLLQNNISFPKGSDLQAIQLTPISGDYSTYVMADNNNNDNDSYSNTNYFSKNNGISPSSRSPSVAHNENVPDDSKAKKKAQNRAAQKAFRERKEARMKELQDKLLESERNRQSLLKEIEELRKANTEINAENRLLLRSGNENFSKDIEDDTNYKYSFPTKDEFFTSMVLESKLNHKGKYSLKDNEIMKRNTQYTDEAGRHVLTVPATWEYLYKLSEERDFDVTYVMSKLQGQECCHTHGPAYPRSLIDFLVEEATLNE", "test": "PBM E-score (8-mer binding enrichment) (E-score (-0.5 to 0.5)); higher = stronger / more preferred TF binding", "settings": "protein concentration: 100 nM; construct: GST-full length", "summary_of_the_method": "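E-scores (a modified Wilcoxon-Mann-Whitney statistic) were assigned by the Universal PBM Analysis Suite to every ungapped eight-base word pooled with its reverse complement. The input came from universal all-10-mer Agilent arrays made double-stranded by primer extension and probed with GST-tagged yeast transcription factors at about 100-200 nM. Fluorescent anti-GST detected bound protein, and masliner normalised the scans.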"}
{"sequence": "AAGTAATA", "PBM E-score": 0.158}
{"sequence": "ATGAAAAT", "PBM E-score": 0.209}
{"sequence": "AATTTAGT", "PBM E-score": 0.21}
{"sequence": "ATATATGG", "PBM E-score": 0.259}
{"sequence": "AATCGAAG", "PBM E-score": 0.256}
{"sequence": "CTTTATAA", "PBM E-score": 0.206}
{"sequence": "CGGCTGTA", "PBM E-score": -0.147}
{"sequence": "AGATTTGG", "PBM E-score": -0.12}
{"sequence": "ATTACGGC", "PBM E-score": 0.241}
{"sequence": "GACTGTCC", "PBM E-score": -0.203}
{"sequence": "CATTAGTC", "PBM E-score": 0.0988}
{"sequence": "CCCAAAGG", "PBM E-score": -0.2}
{"sequence": "AGGTAATA", "PBM E-score": 0.294}
{"sequence": "ATGTGTTA", "PBM E-score": 0.2}
{"sequence": "ACCATTAA", "PBM E-score": 0.26}
{"sequence": "AATCAACG", "PBM E-score": 0.109}
{"sequence": "AAACATAA", "PBM E-score": 0.202}
{"sequence": "CAGGTGCG", "PBM E-score": 0.015}
{"sequence": "AATTGGGG", "PBM E-score": -0.023}
{"sequence": "AAATGCCG", "PBM E-score": 0.113}
{"sequence": "AAACATAG", "PBM E-score": -0.0382}
{"sequence": "ACATGGGT", "PBM E-score": -0.0457}
{"sequence": "AAAAGTGA", "PBM E-score": 0.132}
{"sequence": "AATGAGCA", "PBM E-score": -0.00708}
{"sequence": "ATTTTTAC", "PBM E-score": 0.0674}
{"sequence": "CTAATTAG", "PBM E-score": 0.347}
{"sequence": "GATAACAA", "PBM E-score": 0.0894}
{"sequence": "TGCGTAAA", "PBM E-score": 0.132}
{"sequence": "CTTATCAC", "PBM E-score": -0.0604}
{"sequence": "GATTAATC", "PBM E-score": 0.117}
{"sequence": "CCAATTGA", "PBM E-score": 0.0344}
{"sequence": "GTTAATCA", "PBM E-score": 0.256}
{"sequence": "CTGAGTAA", "PBM E-score": 0.246}
{"sequence": "TCGGAAAA", "PBM E-score": 0.275}
{"sequence": "ATTTAATA", "PBM E-score": 0.302}
{"sequence": "CATGAATA", "PBM E-score": 0.0196}
{"sequence": "ATTATGTC", "PBM E-score": 0.198}
{"sequence": "CATGTAAG", "PBM E-score": 0.155}
{"sequence": "AGCCCACA", "PBM E-score": -0.117}
{"sequence": "GTAAATAC", "PBM E-score": 0.0284}
{"sequence": "ACAATTAT", "PBM E-score": 0.248}
{"sequence": "GCGGCTCA", "PBM E-score": 0.0715}
{"sequence": "ATTCTGGA", "PBM E-score": 0.132}
{"sequence": "CGAATATA", "PBM E-score": 0.148}
{"sequence": "GAACTCGC", "PBM E-score": 0.0628}
{"sequence": "AAACGGAG", "PBM E-score": 0.0915}
{"sequence": "ATAATAAC", "PBM E-score": 0.173}
{"sequence": "ATACATTA", "PBM E-score": 0.266}
{"sequence": "ATTTATTC", "PBM E-score": 0.212}
{"sequence": "GCCAATCA", "PBM E-score": -0.169}
{"sequence": "CGTGCACC", "PBM E-score": -0.0988}
{"sequence": "AATTAGAT", "PBM E-score": 0.245}
{"sequence": "CATCGCGA", "PBM E-score": 0.112}
{"sequence": "GGATAAAA", "PBM E-score": 0.194}
{"sequence": "ACATTAAA", "PBM E-score": 0.229}
{"sequence": "CATTATGC", "PBM E-score": 0.0641}
{"sequence": "AGTAGCCA", "PBM E-score": -0.141}
{"sequence": "AAAGGTCT", "PBM E-score": -0.0778}
{"sequence": "ATTACTCG", "PBM E-score": 0.23}
{"sequence": "CTAGTATC", "PBM E-score": 0.0604}
{"sequence": "AAAGACTG", "PBM E-score": -0.0469}
{"sequence": "AGTAAATG", "PBM E-score": 0.0753}
{"sequence": "AACTCAAA", "PBM E-score": 0.187}
{"sequence": "TGATTAAA", "PBM E-score": 0.113}
{"sequence": "CGCACTTA", "PBM E-score": -0.0802}
{"sequence": "GGACATGA", "PBM E-score": -0.0945}
{"sequence": "ATAATTCG", "PBM E-score": 0.242}
{"sequence": "CTCGTAAG", "PBM E-score": 0.257}
{"sequence": "ATATTAAC", "PBM E-score": 0.274}
{"sequence": "CTGTATTC", "PBM E-score": 0.128}
{"sequence": "ATATTCTA", "PBM E-score": 0.175}
{"sequence": "CACCTTCA", "PBM E-score": 0.014}
{"sequence": "ATATAATG", "PBM E-score": 0.2}
{"sequence": "ACTTTACC", "PBM E-score": 0.149}
{"sequence": "ATAAACAC", "PBM E-score": 0.1}
{"sequence": "GTGTGTTA", "PBM E-score": 0.259}
{"sequence": "AATCATGG", "PBM E-score": 0.127}
{"sequence": "AAAATTAG", "PBM E-score": 0.227}
{"sequence": "CAATCAAC", "PBM E-score": 0.217}
{"sequence": "ATTTTCAC", "PBM E-score": 0.174}
{"sequence": "ACTAGTTC", "PBM E-score": 0.0926}
{"sequence": "CGGTAATA", "PBM E-score": 0.202}
{"sequence": "ACAGAGGT", "PBM E-score": -0.0174}
{"sequence": "ATCAGAGG", "PBM E-score": -0.132}
{"sequence": "ATATGGAC", "PBM E-score": 0.0106}
{"sequence": "ATATCAAG", "PBM E-score": 0.26}
{"sequence": "GAATGATA", "PBM E-score": 0.295}
{"sequence": "GTGTATGA", "PBM E-score": 0.0534}
{"sequence": "CTATTTGA", "PBM E-score": 0.27}
{"sequence": "AATTACGC", "PBM E-score": 0.208}
{"sequence": "ATTACTCC", "PBM E-score": 0.143}
{"sequence": "AATATTAT", "PBM E-score": 0.333}
{"sequence": "AGACTGAA", "PBM E-score": -0.0205}
{"sequence": "CTAAGTAC", "PBM E-score": 0.016}
{"sequence": "CTCTAGAA", "PBM E-score": -0.214}
{"sequence": "CGTCGCTA", "PBM E-score": 0.11}
{"sequence": "GTCTTCGA", "PBM E-score": -0.122}
{"sequence": "ATACTTAC", "PBM E-score": 0.0503}
{"sequence": "AGGAATAA", "PBM E-score": 0.156}
{"sequence": "GTTTAAAA", "PBM E-score": 0.0984}
{"sequence": "AAATTAGG", "PBM E-score": 0.196}
{"sequence": "CATATATA", "PBM E-score": 0.227}
{"sequence": "AATATTAC", "PBM E-score": 0.31}
{"sequence": "GCGATGAC", "PBM E-score": 0.0826}
{"sequence": "CCTCAAAC", "PBM E-score": 0.0235}
{"sequence": "CCCCGTCG", "PBM E-score": -0.309}
{"sequence": "GCACATAA", "PBM E-score": 0.131}
